Source: PubChem BioAssay (Tox21)
Unmarked numbers belong to inactive results. Inconclusive results are not listed. Entries that show only a call come without a potency. Calls of active or inactive are those of the source. Unless noted, calls follow the shape of the full dose curve.

Assays:
[1] = Nuclear factor erythroid 2-related factor 2/antioxidant responsive element (Nrf2/ARE) small molecule agonists: qHTS cell viability counter screen in human keratinocytes (AID 1919968; active = well fitted curve in the direction sought with a large enough effect in the repeat runs; an effect the other way counts as inactive or inconclusive; also: nearly all actives have a fitted effect of over 55% in size)
Summary of the method: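 In human HaCaT keratinocytes stably expressing an ARE-driven luciferase, compound exposure lasted 23 h at 37 C under 5% CO2. Viable cells are quantified with a protease-based fluorogenic reagent (CellTiter-Fluor) read 1 h after addition.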

[2] = Nuclear factor erythroid 2-related factor 2/antioxidant responsive element (Nrf2/ARE) small molecule agonists: luciferase reporter gene qHTS assay in human keratinocytes (AID 1919969); also: nearly all actives have a fitted effect of over 35% in size; also: potency is read from the fitted curve at half-maximal effect
[3] = target: Gonadotropin-releasing hormone receptor (Homo sapiens) (UniProt P30968); experiment: Human gonadotropin-releasing hormone receptor (GnRHR) small molecule agonists, calcium flux assay in GnRHR-HEK293 cells (AID 1920063); also: nearly all actives have a fitted effect of over 35% in size; also: potency is read from the fitted curve at half-maximal effect
Summary of the method: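 Intracellular calcium rise is the read-out: engineered human GnRHR HEK293 cells, dye-loaded, are exposed to DMSO-dissolved compounds and fluorescence at Ex/Em 480/540 is tracked for 3 min.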

[4] = target: KiSS-1 receptor (Homo sapiens) (UniProt Q969F8); experiment: Human kisspeptin (KISS1R) small molecule agonists, calcium flux assay in KISS1R-HEK293 cells (AID 1920064; active = well fitted curve in the direction sought with a large enough effect in the repeat runs; an effect the other way counts as inactive or inconclusive)
Summary of the method: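 Concentration-response testing used 15 concentrations in triplicate on human KISS1R-expressing HEK293 cells. Calcium-dependent fluorescence (Ex/Em 480/540) was followed kinetically for 3 min after compound transfer.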

[5] = G protein-coupled receptor (GPCR) small molecule agonists, calcium flux assay: HEK293 wild type cell line counter screen (AID 1920065)
Summary of the method: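 Fluorescence intensity signals activation. After overnight (18 h) culture and a 1 h calcium dye load at 37 C, compounds are added by pin tool and the plate read at 480/540 nm for 3 min in 1 s steps.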

[6] = p53 small molecule agonists, cell-based qHTS assay with human liver microsomes (AID 1963577);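 also: p53 response element beta-lactamase reporter cells with liver microsomes plus NADPH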
Summary of the method: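 Steps: plate p53RE-bla cells, incubate 5 h at 37 C; add compound in DMSO; add microsomes (0.5 mg/mL final) and NADPH (0.5 mg/mL final); incubate 16 h at 37 C; add LiveBLAzer, 2 h RT; read fluorescence.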

[7] = p53 small molecule agonists, cell-based qHTS assay with rat liver microsomes (AID 1963578)
Summary of the method: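 Metabolic activation is supplied by rat liver microsomes with NADPH (each 0.5 mg/mL final). p53RE-bla cells incubate with compound 16 h at 37 C; reporter activity is measured by LiveBLAzer fluorescence.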

[8] = p53 small molecule agonists, cell-based qHTS assay with human liver microsomes: qHTS cell viability counter screen (AID 1963579); also: nearly all actives have a fitted effect of over 45% in size
Summary of the method: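 After the 460/530 nm beta-lactamase read, CellTiter-Glo was added to the same wells and luminescence measured after 30 min at room temperature, giving viability of p53RE-bla cells treated 16 h with compounds plus microsomes and NADPH.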

[9] = p53 small molecule agonists, cell-based qHTS assay with rat liver microsomes: qHTS cell viability counter screen (AID 1963580); also: nearly all actives have a fitted effect of over 45% in size
Summary of the method: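 After the beta-lactamase ratio was read, CellTiter-Glo was added to the same wells and luminescence measured at 30 min; cells had been treated 16 h at 37 C with compounds, rat liver microsomes and NADPH (0.5 mg/mL final each).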

[10] = p53 small molecule agonists, cell-based qHTS assay: qHTS cell viability counter screen (AID 1963581); also: nearly all actives have a fitted effect of over 45% in size
Summary of the method: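 Luminescence from CellTiter-Glo, reflecting ATP content, serves as the cytotoxicity measure; it is taken after the 2 h reporter substrate step in HCT-116 p53RE-bla cells dosed for 16 h at 37 C.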

[11] = p53 small molecule agonists, cell-based qHTS assay (AID 1963582; active = well fitted activation curve with a large enough effect in the signal ratio in the repeat runs, not every such curve was filed as active; the % refers to the signal ratio)
Summary of the method: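 After plating, p53RE-bla cells sat 5 h in the incubator; compounds or DMSO vehicle were pinned in; a 16 h incubation at 37 C followed; FRET substrate was added and, 2 h later at RT, fluorescence was measured.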

[12] = target: 5-hydroxytryptamine receptor 2A (Homo sapiens) (UniProt P28223); experiment: 5-hydroxytryptamine receptor 2A (HTR2A) small molecule antagonists, cell-based qHTS assay (AID 1963586); also: nearly all actives have a fitted effect of over 45% in size
Summary of the method: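 CHO cells stably expressing human HTR2A were plated for 18 h at 37 C, then loaded with calcium dye for 1 h. Compounds were preincubated 5 min at room temperature before DOI (4 nM solution) was added. Kinetic fluorescence was read for 3 min.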

[13] = target: 5-hydroxytryptamine receptor 2A (Homo sapiens) (UniProt P28223); experiment: 5-hydroxytryptamine receptor 2A (HTR2A) small molecule agonists, cell-based qHTS assay (AID 1963587); also: nearly all actives have a fitted effect of over 30% in size; also: potency is read from the fitted curve at half-maximal effect
Summary of the method: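 CHO cells stably expressing human HTR2A, plated 18 h, loaded with calcium dye 1 h at 37 C. Agonist mode: compounds added and intracellular calcium fluorescence recorded kinetically for 2 min at 1 sec intervals.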

[14] = target: Muscarinic acetylcholine receptor M1 (Homo sapiens) (UniProt P11229); experiment: Cholinergic receptor muscarinic 1 (CHRM1) small molecule antagonists, cell-based qHTS assay (AID 1963588); also: nearly all actives have a fitted effect of over 40% in size
Summary of the method: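 Compounds were tested at 15 concentrations in three independent runs. Dye-loaded CHRM1-CHO cells were exposed 5 min at room temperature before stimulation by acetylcholine added at 50nM. Intracellular calcium was read kinetically on FDSS for 3 min.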

[15] = target: Muscarinic acetylcholine receptor M1 (Homo sapiens) (UniProt P11229); experiment: Cholinergic receptor muscarinic 1 (CHRM1) small molecule agonists, cell-based qHTS assay (AID 1963589); also: nearly all actives have a fitted effect of over 35% in size
Summary of the method: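 Fluorescent calcium dye reports M1 activation in stably transfected CHO cells. Compounds, 15 concentrations, added after 1 h dye loading at 37 C; kinetic reading at 1 sec intervals.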

[16] = cAMP Responsive Elements (CRE) small molecule agonists, cell-based qHTS assay (AID 1963590)
Summary of the method: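 Compound exposure lasted 3 h at 37 C/5% CO2 in CRE-bla HEK 293T cells grown in assay medium with 10% dialyzed FBS and 25 mM HEPES. Reporter signal came from LiveBLAzer B/G FRET substrate, 2 h, room temperature.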

[17] = cAMP Responsive Elements (CRE) small molecule antagonists, cell-based qHTS assay (AID 1963591; active = well fitted inhibition curve with a large enough effect in the signal ratio in the repeat runs, not every such curve was filed as active; the % refers to the signal ratio)
Summary of the method: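 Stimulation used NKH477 at a final 0.25 uM for 3 h in compound-treated CRE-bla HEK293T cells, seeded 18 h beforehand. Reporter activity was measured with LiveBLAzer B/G FRET substrate after 2 h at room temperature.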

[18] = target: Beta-2 adrenergic receptor (Homo sapiens) (UniProt P07550); experiment: Adrenergic beta2 receptor (ADRB2) small molecule antagonists, cell-based qHTS assay (AID 1963592); also: series mostly up to about 92 µM; nearly all actives have a fitted effect of over 50% in size
Summary of the method: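 Assay format: CHO-ADRB2 cells, 18-20hr seeding at 37C/5% CO2, then compound plus 1nM isoproterenol agonist mix for 0.5hr RT. Homogeneous time-resolved fluorescence cAMP detection after 1hr, expressed as 665/615 nm ratio.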

[19] = target: D(2) dopamine receptor (Homo sapiens) (UniProt P14416); experiment: Dopamine D2 receptor (DRD2) small molecule agonists, cell-based qHTS assay (AID 1963594); also: nearly all actives have a fitted effect of over 35% in size
Summary of the method: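 HEK293 cells stably expressing human DRD2, pre-treated with PDE inhibitor Ro20-1724 (0.1 mM final) and compound 10 min at room temperature, then stimulated with NKH477 (200nM […]) for 30 min. cAMP read by HTRF (665/620 nm).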

[20] = target: D(2) dopamine receptor (Homo sapiens) (UniProt P14416); experiment: Dopamine D2 receptor (DRD2) small molecule antagonists, cell-based qHTS assay (AID 1963595; active = well fitted inhibition curve with a large enough effect in the signal ratio in the repeat runs, with a control signal flat; the % refers to the signal ratio)
Summary of the method: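 Antagonism was scored as restored cAMP in HEK293-DRD2 cells. These cells were stimulated with 200 nM NKH477 and 12 nM quinpirole for 30 min at room temperature, in the presence of 0.1 mM Ro20-1724.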

D(2) dopamine receptor (Homo sapiens), sequence (P14416 whole entry, looked up): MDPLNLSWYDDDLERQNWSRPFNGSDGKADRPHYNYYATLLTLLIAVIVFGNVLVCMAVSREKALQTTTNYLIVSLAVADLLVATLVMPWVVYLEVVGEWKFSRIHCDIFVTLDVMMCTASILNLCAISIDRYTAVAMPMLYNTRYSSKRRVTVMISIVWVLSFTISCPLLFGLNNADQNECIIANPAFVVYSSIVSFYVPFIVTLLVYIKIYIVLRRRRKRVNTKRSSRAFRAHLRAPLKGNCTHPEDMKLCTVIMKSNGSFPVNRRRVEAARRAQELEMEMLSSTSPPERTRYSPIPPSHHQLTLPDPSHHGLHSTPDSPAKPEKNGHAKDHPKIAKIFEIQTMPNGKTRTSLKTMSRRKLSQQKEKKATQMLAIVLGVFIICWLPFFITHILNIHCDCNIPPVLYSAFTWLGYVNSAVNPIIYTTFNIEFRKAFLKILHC
Muscarinic acetylcholine receptor M1 (Homo sapiens), sequence (P11229 whole entry, looked up): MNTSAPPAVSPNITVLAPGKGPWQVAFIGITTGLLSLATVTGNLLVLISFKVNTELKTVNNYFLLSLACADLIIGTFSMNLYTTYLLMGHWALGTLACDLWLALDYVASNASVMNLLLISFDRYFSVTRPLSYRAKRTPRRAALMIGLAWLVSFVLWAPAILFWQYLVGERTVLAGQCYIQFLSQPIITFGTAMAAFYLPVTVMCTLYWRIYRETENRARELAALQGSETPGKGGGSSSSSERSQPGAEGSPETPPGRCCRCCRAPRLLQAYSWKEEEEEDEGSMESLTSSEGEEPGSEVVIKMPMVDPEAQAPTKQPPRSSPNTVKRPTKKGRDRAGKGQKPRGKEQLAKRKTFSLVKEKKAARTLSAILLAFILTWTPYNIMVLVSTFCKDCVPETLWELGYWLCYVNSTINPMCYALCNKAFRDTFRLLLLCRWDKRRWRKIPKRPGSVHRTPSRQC
5-hydroxytryptamine receptor 2A (Homo sapiens), sequence (P28223 whole entry, looked up): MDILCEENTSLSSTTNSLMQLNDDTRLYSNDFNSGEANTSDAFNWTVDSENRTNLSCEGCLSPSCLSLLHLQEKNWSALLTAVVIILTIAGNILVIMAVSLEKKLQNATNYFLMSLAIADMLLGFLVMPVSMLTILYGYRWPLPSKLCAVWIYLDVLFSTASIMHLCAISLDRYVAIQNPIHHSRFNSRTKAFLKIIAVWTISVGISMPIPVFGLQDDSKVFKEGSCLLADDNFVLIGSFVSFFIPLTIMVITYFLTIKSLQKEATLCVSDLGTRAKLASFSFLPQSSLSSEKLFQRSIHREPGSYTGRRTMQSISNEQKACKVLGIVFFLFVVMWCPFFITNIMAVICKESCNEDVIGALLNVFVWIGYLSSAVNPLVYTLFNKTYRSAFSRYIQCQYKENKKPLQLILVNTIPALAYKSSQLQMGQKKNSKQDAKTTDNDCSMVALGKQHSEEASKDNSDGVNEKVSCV
Beta-2 adrenergic receptor (Homo sapiens), sequence (P07550 whole entry, looked up): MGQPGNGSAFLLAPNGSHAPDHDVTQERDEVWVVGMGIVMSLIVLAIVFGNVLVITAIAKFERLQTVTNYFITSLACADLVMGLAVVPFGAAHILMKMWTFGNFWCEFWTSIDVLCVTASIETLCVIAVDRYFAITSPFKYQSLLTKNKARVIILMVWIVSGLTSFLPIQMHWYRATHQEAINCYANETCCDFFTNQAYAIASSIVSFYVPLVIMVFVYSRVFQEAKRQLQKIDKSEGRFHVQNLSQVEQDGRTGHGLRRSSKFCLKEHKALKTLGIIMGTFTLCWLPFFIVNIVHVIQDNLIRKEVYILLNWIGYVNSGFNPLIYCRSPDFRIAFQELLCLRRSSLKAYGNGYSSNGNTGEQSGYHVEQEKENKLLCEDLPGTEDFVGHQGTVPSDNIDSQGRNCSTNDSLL
KiSS-1 receptor (Homo sapiens), sequence (Q969F8 whole entry, looked up): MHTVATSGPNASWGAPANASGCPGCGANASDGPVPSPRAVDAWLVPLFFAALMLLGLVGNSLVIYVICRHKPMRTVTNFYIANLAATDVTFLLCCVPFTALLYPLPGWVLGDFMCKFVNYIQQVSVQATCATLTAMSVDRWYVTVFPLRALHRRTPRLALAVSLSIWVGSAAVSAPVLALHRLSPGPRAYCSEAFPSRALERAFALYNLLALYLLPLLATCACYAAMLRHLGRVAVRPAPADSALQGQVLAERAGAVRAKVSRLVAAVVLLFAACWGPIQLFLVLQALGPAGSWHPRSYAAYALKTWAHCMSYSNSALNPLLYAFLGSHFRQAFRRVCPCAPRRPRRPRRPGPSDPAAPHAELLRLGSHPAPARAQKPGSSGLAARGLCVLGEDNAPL
Gonadotropin-releasing hormone receptor (Homo sapiens), sequence (P30968 whole entry, looked up): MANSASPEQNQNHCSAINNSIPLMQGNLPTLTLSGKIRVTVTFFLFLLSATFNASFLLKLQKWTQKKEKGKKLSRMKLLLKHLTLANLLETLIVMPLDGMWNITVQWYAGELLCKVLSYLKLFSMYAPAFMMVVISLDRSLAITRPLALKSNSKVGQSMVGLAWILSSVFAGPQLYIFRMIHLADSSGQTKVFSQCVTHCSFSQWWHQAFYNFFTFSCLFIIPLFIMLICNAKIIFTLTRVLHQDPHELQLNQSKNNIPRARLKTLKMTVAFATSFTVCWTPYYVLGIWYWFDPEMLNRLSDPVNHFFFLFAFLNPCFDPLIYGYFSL

Row | Compound | Potency [1] | Potency [2] | Potency [3] | outcome [4] | outcome [5] | Potency [6] | Potency [7] | Potency [8] | Potency [9] | Potency [10] | Potency [11] | Potency [12] | Potency [13] | Potency [14] | Potency [15] | Potency [16] | Potency [17] | Potency [18] | Potency [19] | Potency [20]
1 | COc1ccccc1N1CCN(CC(O)COc2cc(OC)c(OC)c(OC)c2)CC1 (stereo not drawn) | inactive | inactive | inactive | inactive | inactive | inactive | inactive | inactive | inactive | inactive | inactive | inactive | inactive | inactive | inactive | inactive | inactive | inactive |  | 
2 | Cc1cccc(C)c1C | inactive | inactive | inactive | inactive | inactive | inactive | inactive | inactive | inactive | inactive | inactive | inactive | inactive | inactive | inactive | inactive | inactive | inactive | inactive | inactive
3 | c1ccc(-c2nn[nH]n2)cc1 | inactive | inactive | inactive | inactive | inactive | inactive | inactive | inactive | inactive | inactive | inactive | inactive | inactive | inactive | inactive | inactive | inactive | inactive | inactive | inactive
4 | Cc1ccc(N(CCO)CCO)cc1 | inactive | inactive | inactive | inactive | inactive | inactive | inactive | inactive | inactive | inactive | inactive | inactive | inactive | inactive | inactive | inactive | inactive | inactive | inactive | inactive
5 | C=CC(=O)OCC1CCCO1 (stereo not drawn) | inactive | inactive | inactive | inactive | inactive | inactive | inactive | inactive | inactive | inactive | inactive | inactive | inactive | inactive | inactive | inactive | inactive | inactive | inactive | inactive
6 | COC(=O)c1cccc(Cl)c1 | inactive | inactive | inactive | inactive | inactive | inactive | inactive | inactive | inactive | inactive | inactive | inactive | 21.6 µM (active) | inactive | inactive | inactive | inactive | inactive | inactive | inactive
7 | CCOC(=O)[C@H](C)O | inactive | inactive | inactive | inactive | inactive | inactive | inactive | inactive | inactive | inactive | inactive | inactive | inactive | inactive | inactive | inactive | inactive | inactive | inactive | inactive
8 | CCCCOC(=O)/C=C\C(=O)OCCCC | inactive | 25.2 µM (active) | inactive | inactive | inactive | inactive | inactive | inactive | inactive | inactive | inactive | inactive | inactive | inactive | inactive | inactive | inactive | inactive | inactive | inactive
9 | CCCCC | inactive | inactive | 38.3 µM (active) | inactive | inactive | inactive | inactive | inactive | inactive | inactive | inactive | inactive | inactive | inactive | inactive | inactive | inactive | inactive | inactive | inactive
10 | CCCCCc1ccc(Cl)cc1 | inactive | inactive | inactive | inactive | inactive | inactive | inactive | inactive | inactive | inactive | inactive | inactive | inactive | inactive | inactive | inactive | inactive | inactive | inactive | inactive
11 | ClC1=C(Cl)C1(Cl)Cl | inactive | inactive | inactive | inactive | inactive | inactive | inactive | inactive | inactive | inactive | inactive | inactive | inactive | inactive | inactive | inactive | inactive | inactive | inactive | inactive
12 | CCc1cccc(C)c1N(C(=O)C(=O)O)C(C)COC (stereo not drawn) | inactive | inactive | inactive | inactive | inactive | inactive | inactive | inactive | inactive | inactive | inactive | inactive | inactive | inactive | inactive | inactive | inactive | inactive | inactive | inactive
13 | Cc1cc(C)c(C=O)c(C)c1 | inactive | inactive | inactive | inactive | inactive | inactive | inactive | inactive | inactive | inactive | inactive | inactive | inactive | inactive | inactive | inactive | inactive | inactive | inactive | inactive
14 | CCCCCO | inactive | inactive | inactive | inactive | inactive | inactive | inactive | inactive | inactive | inactive | inactive | inactive | inactive | inactive | inactive | inactive | inactive | inactive | inactive | inactive
